Results reported in PMC4336329 (PLoS ONE, 2015).
The whole screen tested about 310,000 compounds, of which about 14,000 (4.5%) showed an effect of 50% or more. Effects have a minus sign here. The entries come from a sample that favours strong results as a whole.

Target: human ether-à-go-go-related gene (hERG) potassium channel (human, UniProt Q12809)
Assay: primary screen, population patch clamp on CHO cells stably expressing hERG; higher = less effect of the substance
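Further: peak tail current of the secondary pulse compared with the same well before compound.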

human ether-à-go-go-related gene (hERG) potassium channel, sequence (Q12809 whole entry, looked up): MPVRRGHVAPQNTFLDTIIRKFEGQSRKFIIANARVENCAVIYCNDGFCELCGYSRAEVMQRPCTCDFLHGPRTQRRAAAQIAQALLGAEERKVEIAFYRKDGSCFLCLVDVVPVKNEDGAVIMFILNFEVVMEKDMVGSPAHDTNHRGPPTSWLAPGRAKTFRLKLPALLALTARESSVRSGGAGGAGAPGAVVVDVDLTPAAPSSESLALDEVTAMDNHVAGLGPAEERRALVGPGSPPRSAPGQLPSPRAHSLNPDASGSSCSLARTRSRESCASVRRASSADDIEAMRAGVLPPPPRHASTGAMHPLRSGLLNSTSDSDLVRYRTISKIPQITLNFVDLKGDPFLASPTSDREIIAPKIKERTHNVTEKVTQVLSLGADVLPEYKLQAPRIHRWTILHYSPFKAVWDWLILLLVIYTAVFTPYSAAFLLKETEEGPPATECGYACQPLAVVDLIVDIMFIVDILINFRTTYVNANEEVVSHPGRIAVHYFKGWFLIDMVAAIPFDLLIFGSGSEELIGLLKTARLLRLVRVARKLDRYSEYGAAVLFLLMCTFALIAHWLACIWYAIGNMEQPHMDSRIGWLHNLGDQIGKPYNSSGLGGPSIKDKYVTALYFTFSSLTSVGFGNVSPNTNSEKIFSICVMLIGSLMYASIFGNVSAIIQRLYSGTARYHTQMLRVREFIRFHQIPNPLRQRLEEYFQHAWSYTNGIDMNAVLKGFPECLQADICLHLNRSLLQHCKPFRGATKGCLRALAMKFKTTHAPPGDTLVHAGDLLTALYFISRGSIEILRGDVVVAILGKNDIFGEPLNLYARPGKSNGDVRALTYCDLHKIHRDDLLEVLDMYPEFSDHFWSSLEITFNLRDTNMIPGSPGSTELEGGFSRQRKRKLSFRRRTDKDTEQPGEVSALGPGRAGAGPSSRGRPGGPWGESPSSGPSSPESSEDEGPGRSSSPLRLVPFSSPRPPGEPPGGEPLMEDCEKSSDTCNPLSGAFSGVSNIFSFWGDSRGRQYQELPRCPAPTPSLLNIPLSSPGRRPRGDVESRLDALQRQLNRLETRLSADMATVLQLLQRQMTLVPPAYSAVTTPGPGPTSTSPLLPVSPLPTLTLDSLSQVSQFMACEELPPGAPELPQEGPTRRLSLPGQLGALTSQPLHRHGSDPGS

SMILES | hERG current change (%, negative = inhibition) at 10uM
CCn1c(-c2c(Cl)c(C)nn2C)n[nH]c1=S | 10.9%
COCCn1c(SCc2ccc(OC)c(F)c2)nc2ccccc2c1=O | -2.82%
CCC1CCCCN1C(=O)CCn1c(=O)oc2ccccc21 (stereo not shown) | -17.7%
COC(=O)[C@H](CCSC)NC(=O)NCc1cccs1 | 20.6%
Cc1cc(=O)oc(C)c1C(=O)NCc1ccc(F)cc1 | -15.9%
Cc1ccccc1-c1cc(C(=O)NCc2ccc3c(c2)OCO3)n(CC2CC(c3cccnc3)=NO2)n1 (stereo not shown) | -20.8%
C=CCOC(=O)C1=C(C)NC(=O)NC1c1ccc2c(c1)OCO2 (stereo not shown) | -11.9%
CCOC(=O)c1c(NC(=O)c2cccnc2)sc(C(C)=O)c1C | -5.09%
Cc1[nH]c2ccc(C(=O)OC(C)C(=O)N(C)c3ccccc3)cc2c1C (stereo not shown) | 1.13%
Nc1ccc(N2CCOCC2)c(Cl)c1 | 1.49%
CCN(CC)CCCNC(=S)N(Cc1cccnc1)Cc1cc2cccc(C)c2[nH]c1=O | -1.68%
COc1cccc(NC(=O)CCNS(=O)(=O)c2ccc(Br)s2)c1 | -32.6%
CCC(=NCCCn1ccnc1)c1c(O)n(Cc2ccccc2)c(=O)[nH]c1=O | -68%
O=C(Nc1ccccc1)N(CCc1nc2ccccc2[nH]1)C1CCCC1 | -24%
N/C(=N\OC(=O)c1ccccc1[N+](=O)[O-])c1cccnc1 | -2.9%
C=CCSc1nc(N)c(C#N)c(-c2ccc(C)cc2)c1C#N | 4.13%
CC12CCC(C(=O)Nc3nc4ccccc4s3)(OC1=O)C2(C)C (stereo not shown) | 2.26%
COC(=O)CCCC1=CC2=CC(=O)C(C)(OC(=O)c3cccs3)C(=O)C2=CN1CCCCO (stereo not shown) | 3.74%
CCOc1cccc2sc(N(CCN(C)C)C(=O)c3ccc4ccccc4c3)nc12.Cl | -51.5%
CCOC(=O)/C(C#N)=C\c1ccc(N2CCN(C)CC2)cc1 | -38.2%
O=C(COc1ccc(S(=O)(=O)NC2CCCCC2)cc1)NC1CCCCC1 | -54.1%
Cc1nc(COC(=O)c2c(C)nn(-c3ccccc3)c2C)cs1 | -2.05%
O=C(CCCN1C(=O)/C(=C/c2ccccc2)SC1=S)N1CCOCC1 | -30.1%
COc1ccc(C(=O)c2cnc[nH]2)cc1OC | 10.9%
N#CC1=C(N)Oc2c(c(=O)oc3ccccc23)C1c1cccnc1 (stereo not shown) | 5.62%
